This is one part of a sample in which hits are shown more often than they occur.
Anaer choline gr = growth inhibitors of anaerobic choline-fed gram-negatives, minimal medium, absorbance. Gram-negative bacterium anaerobic choline minimal medium; active compounds read low. calls only. hit rate 0.2% among 55,000. AID 1963822, 2024; call rule not given here
Calls only; 0 = inactive; + = active, no number.

SMILES	Anaer choline gr
COc1cccc([C@@]2(O)CCCC[C@@H]2CN(C)C)c1	0
CN1[C@@H]2CC[C@H]1CC(OC1c3ccccc3CCc3ccccc31)C2 (some centres undefined)	0
Fc1ccc(C(OCCN2CCN(CCCc3ccccc3)CC2)c2ccc(F)cc2)cc1	0
CN1CCc2cccc(Cl)c2CC1	+
Cc1ccc(-c2nc3ccc(C)cn3c2CC(=O)N(C)C)cc1	0
CN1CCN(c2nc3ccccc3nc2Cl)CC1	0
C=CCN1CC[C@]23c4c5ccc(O)c4O[C@H]2/C(=N/NC(=O)c2ccccc2)CC[C@@]3(O)[C@H]1C5	0
COc1ccc2c(c1)C1(CCN(C(=O)NCC(C)C)C1)C(=O)N2 (centres undefined)	0
CN1C2CCC1CC(OC(c1ccc(F)cc1)c1ccc(F)cc1)C2 (centres undefined)	+
CN1CC=C(c2noc(CCC(=O)NCCN3CCN(c4ccccc4F)CC3)n2)CC1	0

Screening results as filed in PubChem.
